Inconclusive results are not listed. Activity calls are given as the source filed them. Unless noted, calls follow the shape of the dose curve; as a rule, active = well fitted curve in the direction sought with a large enough effect in the repeat runs; inconclusive = weak or mixed curves; inactive = no such curve, though single readings can be large; an effect the other way counts as inactive or inconclusive.
Legend:
[1] = qHTS RealTime-Glo MT Cell Viability Assay in HEK293 cells - 0 hour (AID 1224880); also: top concentration of the series differs between compounds; nearly all actives have a fitted effect of over 45% in size
Summary of the method: (§1)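 Nonlytic bioluminescent viability monitoring. HEK293 at 600 cells/well with reagent; 5 h settle; compound transfer by pintool; plates held at 37 C and read at set time points.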

[2] = A CellTox Green Cytotoxicity Assay to monitor cytotoxicity in HEK293 cells - 32 hour (AID 1224881); also: nearly all actives have a fitted effect of over 40% in size
Summary of the method: (§2)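 Cytotoxicity was tracked continuously in HEK293 cells by a DNA-binding dye excluded from viable cells. Compounds were transferred in DMSO 5 h after seeding; fluorescence was recorded at intervals up to 40 h.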

[3] = A CellTox Green Cytotoxicity Assay to monitor cytotoxicity in HepG2 cells - 0 hour (AID 1224882); also: nearly all actives have a fitted effect of over 35% in size
Summary of the method: (§3)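 Real-time, homogeneous cytotoxicity readout: dead-cell DNA staining by CellTox Green in HepG2 monolayers, fluorescence measured at timed intervals up to 40 h of continuous compound exposure.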

[4] = A CellTox Green Cytotoxicity Assay to monitor cytotoxicity in HepG2 cells - 32 hour (AID 1224883); also: nearly all actives have a fitted effect of over 50% in size
Summary of the method: as §3

[5] = A CellTox Green Cytotoxicity Assay to monitor cytotoxicity in HEK293 cells - 8 hour (AID 1224884); also: nearly all actives have a fitted effect of over 35% in size
Summary of the method: as §2

[6] = qHTS RealTime-Glo MT Cell Viability Assay in HepG2 cells - 16 hour (AID 1224885); also: nearly all actives have a fitted effect of over 50% in size
Summary of the method: (§4)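 Compound treatment began 5 h after plating HepG2 cells (600/well) with NanoLuc luciferase and prosubstrate. Plates stayed at 37 C for 40 h; luminescence was captured at six time points, 0 h through 40 h.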

[7] = qHTS RealTime-Glo MT Cell Viability Assay in HEK293 cells - 24 hour (AID 1224886); also: top concentration of the series differs between compounds; nearly all actives have a fitted effect of over 50% in size
Summary of the method: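 Quantitative high-throughput screen of the Tox21 10K library in HEK293: cells and RealTime-Glo reagents plated together, compound added at 5 h, luminescence monitored through 40 h at 37 C.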

[8] = qHTS RealTime-Glo MT Cell Viability Assay in HEK293 cells - 8 hour (AID 1224887); also: top concentration of the series differs between compounds; nearly all actives have a fitted effect of over 50% in size
Summary of the method: as §1

[9] = A CellTox Green Cytotoxicity Assay to monitor cytotoxicity in HEK293 cells - 16 hour (AID 1224888); also: nearly all actives have a fitted effect of over 35% in size
Summary of the method: as §2

[10] = qHTS RealTime-Glo MT Cell Viability Assay in HepG2 cells - 0 hour (AID 1224889); also: nearly all actives have a fitted effect of over 50% in size
Summary of the method: as §4

[11] = A CellTox Green Cytotoxicity Assay to monitor cytotoxicity in HepG2 cells - 8 hour (AID 1224890); also: nearly all actives have a fitted effect of over 45% in size
Summary of the method: as §3

[12] = qHTS assay to identify small molecule antagonists of the estrogen receptor alpha (ER-alpha) signaling pathway using the BG1 cell line in the presence of 0.1 nM 17-beta-estradiol - cell viability counter screen (AID 1259241); also: nearly all actives have a fitted effect of over 40% in size
Summary of the method: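 The cell line endogenously expresses full-length ER-alpha and carries four EREs driving luciferase. Cells are cultured 5 days hormone-free, treated 22 hr with compounds and 0.1 nM estradiol, then viability is read by fluorescence.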

[13] = qHTS assay to identify small molecule antagonists of the androgen receptor (AR) signaling pathway using the MDA cell line in the presence of 0.5 nM R1881 - cell viability counter screen (AID 1259242); also: nearly all actives have a fitted effect of over 45% in size
Summary of the method: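 Cytotoxicity toward MDA-kb2 cells is measured by CellTiter-Fluor live-cell protease fluorescence after 16 hr compound exposure at 37C in the presence of 0.5 nM R1881 stimulator.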

[14] = qHTS assay to identify small molecule HDAC inhibitors (AID 1259364); also: top concentration of the series differs between compounds; nearly all actives have a fitted effect of over 45% in size
Summary of the method: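 Homogeneous cell-based luminescent assay of endogenous class I/II HDAC activity; HCT-116 cells, 2 h compound exposure, 30 min HDAC-Glo development at RT.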

[15] = qHTS assay to identify small molecule HDAC inhibitors - cell viability counter screen (AID 1259365)
Summary of the method: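 Viability readout: CellTiter-Glo luminescence. Wild-type HCT-116 cells, 2hr compound treatment following overnight attachment at 37 C.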

[16] = qHTS assay to identify small molecule agonists of the sonic hedgehog signaling (Shh) pathway - cell viability counter screen (AID 1259366); also: nearly all actives have a fitted effect of over 50% in size
Summary of the method: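 Viability measured fluorometrically (CellTiter-Fluor, 1hr, 37C) in 3T3 Gli1-Luc reporter cells after 23hr compound exposure within a 24hr incubation at 37C/5% CO2.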

[17] = qHTS assay to identify small molecule antagonists of the sonic hedgehog signaling (Shh) pathway - cell viability counter screen (AID 1259367); also: nearly all actives have a fitted effect of over 55% in size
Summary of the method: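 NIH/3T3-derived Gli1-Luc reporter cells, 2,000/well, plated 4 hr before compound addition, then stimulated with conditioned medium for 24 hr at 37C. Viability measured in the same wells by CellTiter-Fluor fluorescence, reagent added at 23 hr for 1 hr.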

[18] = molecular target: Estrogen receptor (Homo sapiens) (UniProt P03372); assay: qHTS assay to identify small molecule antagonists of the estrogen receptor alpha (ER-alpha) signaling pathway using the BG1 cell line in the presence of 0.1 nM 17-beta-estradiol (AID 1259244); also: nearly all actives have a fitted effect of over 50% in size
Summary of the method: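 After 5 days in hormone-depleted medium (charcoal-stripped serum, no phenol red), VM7Luc4E2 cells were seeded, incubated 24 h, then co-treated with compound and 0.1 nM (final) estradiol for 22 h before luminescence detection.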

[19] = molecular target: Androgen receptor (Homo sapiens) (UniProt P10275); assay: qHTS assay to identify small molecule antagonists of the androgen receptor (AR) signaling pathway using the MDA cell line in the presence of 0.5 nM R1881 (AID 1259243); also: nearly all actives have a fitted effect of over 50% in size
Summary of the method: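 Steps: seed MDA-kb2 cells, incubate 5 hr at 37C; pin-transfer compounds in DMSO; add R1881 to 0.5 nM final; incubate 16 hr; add ONE-Glo, wait 30 min at room temperature; read luminescence.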

[20] = qHTS assay to identify small molecule phospholipidosis (PLD) inducers (AID 1259344; active = well fitted curve in the direction sought with a large enough effect; an effect the other way counts as inactive or inconclusive)
Summary of the method: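 HepG2 cells, 900/well, treated with compound plus LipidTOX Red for 24 h at 37 C; amiodarone positive and DMSO negative controls. Fixed with paraformaldehyde/Hoechst, then high-content imaging scored LipidTOX pit count and integrated intensity per well and per cell.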

Measured: Potency

Androgen receptor (Homo sapiens), sequence (P10275 whole entry, looked up): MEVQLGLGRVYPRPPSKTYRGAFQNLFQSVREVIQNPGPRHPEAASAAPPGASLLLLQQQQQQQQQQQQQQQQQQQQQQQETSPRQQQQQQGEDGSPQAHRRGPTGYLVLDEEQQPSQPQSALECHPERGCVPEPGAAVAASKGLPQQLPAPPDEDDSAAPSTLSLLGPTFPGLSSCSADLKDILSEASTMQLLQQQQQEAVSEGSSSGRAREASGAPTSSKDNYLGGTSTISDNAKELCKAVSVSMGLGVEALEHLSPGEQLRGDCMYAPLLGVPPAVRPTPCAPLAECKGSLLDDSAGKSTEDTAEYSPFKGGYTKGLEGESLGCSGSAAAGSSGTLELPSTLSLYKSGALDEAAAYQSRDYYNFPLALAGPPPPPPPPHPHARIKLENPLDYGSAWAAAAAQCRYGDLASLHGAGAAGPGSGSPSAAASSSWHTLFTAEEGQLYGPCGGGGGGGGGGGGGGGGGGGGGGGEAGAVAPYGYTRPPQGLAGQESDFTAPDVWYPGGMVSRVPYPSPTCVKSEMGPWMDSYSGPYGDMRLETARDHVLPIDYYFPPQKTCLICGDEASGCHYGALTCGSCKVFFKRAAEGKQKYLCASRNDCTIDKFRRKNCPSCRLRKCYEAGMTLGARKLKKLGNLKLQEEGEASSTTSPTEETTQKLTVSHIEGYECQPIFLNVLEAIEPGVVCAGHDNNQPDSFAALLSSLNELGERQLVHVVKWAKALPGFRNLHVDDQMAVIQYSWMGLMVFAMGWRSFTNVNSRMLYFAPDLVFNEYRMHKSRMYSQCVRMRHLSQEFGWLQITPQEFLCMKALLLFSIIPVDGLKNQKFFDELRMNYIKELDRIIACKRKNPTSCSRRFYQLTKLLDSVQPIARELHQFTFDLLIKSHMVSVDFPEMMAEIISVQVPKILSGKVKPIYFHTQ
Estrogen receptor (Homo sapiens), sequence (P03372 whole entry, looked up): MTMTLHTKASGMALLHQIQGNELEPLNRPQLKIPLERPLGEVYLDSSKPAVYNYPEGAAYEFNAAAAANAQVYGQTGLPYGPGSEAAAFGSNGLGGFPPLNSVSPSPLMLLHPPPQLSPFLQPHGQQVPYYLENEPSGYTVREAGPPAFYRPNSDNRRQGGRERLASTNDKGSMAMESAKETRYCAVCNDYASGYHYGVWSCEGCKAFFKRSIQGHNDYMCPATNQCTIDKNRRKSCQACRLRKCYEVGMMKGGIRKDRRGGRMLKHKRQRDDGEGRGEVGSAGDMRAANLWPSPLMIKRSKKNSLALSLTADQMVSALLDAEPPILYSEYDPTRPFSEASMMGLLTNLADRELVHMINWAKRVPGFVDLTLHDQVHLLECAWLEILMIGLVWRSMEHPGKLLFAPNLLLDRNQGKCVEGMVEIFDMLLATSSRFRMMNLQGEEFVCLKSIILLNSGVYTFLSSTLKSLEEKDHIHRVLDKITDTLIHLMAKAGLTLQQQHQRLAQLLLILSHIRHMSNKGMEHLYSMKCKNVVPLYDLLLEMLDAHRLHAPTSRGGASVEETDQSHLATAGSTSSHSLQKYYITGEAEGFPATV

CN1Cc2cc(C(=O)N3CCC(C4CCNCC4)CC3)ccc2N[C@@H](CC(=O)O)C1=O
inactive: [1] | [2] | [3] | [4] | [5] | [6] | [7] | [8] | [9] | [10] | [11] | [12] | [13] | [14] | [15] | [16] | [17]

C1COCO1
inactive: [1] | [2] | [3] | [4] | [5] | [6] | [7] | [8] | [9] | [10] | [11] | [12] | [13] | [18] | [14] | [15] | [16] | [17]

CC(=O)Nc1ccc(N)cc1
inactive: [1] | [2] | [3] | [4] | [5] | [6] | [8] | [9] | [10] | [11] | [12] | [13] | [19] | [18] | [14] | [15] | [16] | [17]

OCC1CC=CCC1 (stereo unspecified)
inactive: [1] | [2] | [3] | [4] | [5] | [6] | [7] | [8] | [9] | [10] | [11] | [12] | [13] | [19] | [18] | [14] | [15] | [16] | [17]

c1ccc(COCc2ccccc2)cc1
inactive: [1] | [2] | [3] | [4] | [5] | [6] | [7] | [8] | [9] | [10] | [12] | [13] | [18] | [14] | [15] | [16] | [17]

CN1C(=O)CC(C)(c2ccccc2)C1=O (stereo unspecified)
inactive: [1] | [2] | [3] | [4] | [5] | [6] | [7] | [8] | [9] | [10] | [11] | [12] | [13] | [18] | [20] | [14] | [15] | [16] | [17]

COC(=O)CC(=O)C(C)(C)C
inactive: [1] | [2] | [3] | [4] | [5] | [6] | [7] | [8] | [9] | [10] | [12] | [13] | [14] | [15] | [16] | [17]

O=C(O)C(Cc1cc(I)c(O)c(I)c1)c1ccccc1 (stereo unspecified)
inactive: [1] | [2] | [3] | [4] | [5] | [6] | [7] | [8] | [9] | [10] | [12] | [13] | [18] | [20] | [14] | [15] | [16] | [17]

COC(=O)c1cc(S(N)(=O)=O)ccc1OC
inactive: [1] | [2] | [3] | [4] | [5] | [6] | [7] | [8] | [9] | [10] | [11] | [12] | [13] | [19] | [18] | [14] | [15] | [16] | [17]

CCOC(=O)c1ccccc1OC
inactive: [1] | [2] | [3] | [4] | [5] | [6] | [7] | [8] | [9] | [10] | [11] | [12] | [13] | [14] | [15] | [16] | [17]

CC1CC(O)CC(C)(C)C1 (stereo unspecified)
inactive: [1] | [2] | [3] | [4] | [5] | [6] | [7] | [8] | [10] | [11] | [12] | [13] | [20] | [14] | [15] | [16] | [17]

O=C(O)c1cccc(O)c1
inactive: [1] | [2] | [3] | [4] | [5] | [6] | [7] | [8] | [9] | [10] | [12] | [13] | [18] | [14] | [15] | [16] | [17]

CC#N
inactive: [1] | [2] | [3] | [4] | [5] | [6] | [7] | [8] | [9] | [10] | [11] | [12] | [13] | [18] | [14] | [15] | [16] | [17]

CCCOc1ccc(S(=O)(=O)N2CCN(CC)CC2)cc1-c1nc2c(CC)n(Cc3ccccn3)nc2c(=O)[nH]1
inactive: [1] | [2] | [3] | [4] | [5] | [6] | [7] | [8] | [9] | [10] | [11] | [12] | [13] | [18] | [14] | [15]

From PubChem BioAssay (Tox21)
